From PubChem BioAssay
A selection: hits, their analogues and other compounds. The true share with any hit is near 4.8%.
Calb FLC: affects C. albicans growth with fluconazole. C. albicans CaCi-2 (fluconazole-resistant clinical isolate) + fluconazole, Alamar Blue growth, 48 h. growth inhibition, % (test concentration not listed). 300,000 compounds, 0.57% hits;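 active = growth inhibition above about 58% in most replicates, limit read from the data, passing the limit was not always enough; inconclusive = exactly half the replicates above a set limit; inactive = most replicates below a set limit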;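 also: all wells also contain fluconazole at 8 µg/ml as a sub-toxic cotreatment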
Beta apoptosis: blocks beta cell apoptosis | INS-1E cytokine-induced death, ATP luminescence, 48 h; percent of positive-control rescue, neutral wells zero | 300,000 compounds, 0.8% hits | protection from apoptosis, % (no concentration beside the values);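 active = Every replicate reaches about 75%, or at least half do and their mean reaches it too, limit read from the data; inconclusive = At least half of replicates reach the limit but their mean does not; inactive = Under half of replicates reach the limit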;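 also: higher means more ATP so stronger rescue from cytokine killing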
Mdm2 MdmX PPI: disrupts the human Mdm2-MdmX interaction; O15151+Q00987; SaOS-2 split-luciferase Mdm2/MdmX complementation, luminescence; inhibition, % at 8 µM; 330,000 compounds, 3% hits; AID 485346;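 active = inhibition of at least 50% at 8 µM in the primary screen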
Target sequence (O15151 whole entry, looked up): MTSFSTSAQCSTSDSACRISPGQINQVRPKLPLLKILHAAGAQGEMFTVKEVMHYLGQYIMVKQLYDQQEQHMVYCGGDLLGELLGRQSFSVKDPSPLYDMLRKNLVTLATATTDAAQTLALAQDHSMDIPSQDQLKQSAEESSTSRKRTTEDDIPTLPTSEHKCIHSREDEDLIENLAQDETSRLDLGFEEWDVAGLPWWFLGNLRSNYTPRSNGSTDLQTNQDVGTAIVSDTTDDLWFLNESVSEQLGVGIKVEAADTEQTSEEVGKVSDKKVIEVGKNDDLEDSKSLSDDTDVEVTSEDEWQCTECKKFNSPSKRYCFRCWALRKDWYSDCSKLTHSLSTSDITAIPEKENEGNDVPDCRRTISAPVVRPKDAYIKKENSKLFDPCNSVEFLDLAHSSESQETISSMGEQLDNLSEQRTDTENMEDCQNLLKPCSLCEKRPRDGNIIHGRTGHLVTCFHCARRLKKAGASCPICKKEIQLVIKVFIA
Target sequence (Q00987 whole entry, looked up): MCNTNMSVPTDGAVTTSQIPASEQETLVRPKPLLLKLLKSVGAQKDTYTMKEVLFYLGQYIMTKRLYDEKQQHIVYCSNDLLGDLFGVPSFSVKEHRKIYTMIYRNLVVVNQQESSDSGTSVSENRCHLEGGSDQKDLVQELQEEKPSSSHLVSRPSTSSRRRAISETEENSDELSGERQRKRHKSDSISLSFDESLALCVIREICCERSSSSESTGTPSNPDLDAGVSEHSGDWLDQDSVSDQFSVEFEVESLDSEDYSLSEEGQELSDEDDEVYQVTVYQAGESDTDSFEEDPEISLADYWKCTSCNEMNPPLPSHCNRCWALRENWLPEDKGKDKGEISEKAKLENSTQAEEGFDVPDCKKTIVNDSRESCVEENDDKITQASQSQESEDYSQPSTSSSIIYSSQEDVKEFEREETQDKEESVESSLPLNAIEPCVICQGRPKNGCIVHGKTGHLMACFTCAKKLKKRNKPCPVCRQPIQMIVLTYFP
CSC inhib: cancer stem cell inhibition; inhibition, % at 7.5 µM; AID 2717; cancer stem cell-like cells viability, luminescence; 300,000 compounds, 1.1% hits; in the data active = inhibition above about 75%; inconclusive = no clear call, values can overlap the other calls; tested in HMLE shEcad cells
MPTP block: blocks calcium-induced mitochondrial swelling. inhibition, % at 10 µM. isolated mouse mitochondria, Ca2+ swelling absorbance, 30 min. 360,000 compounds, 1.4% hits. AID 602449;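 active = inhibition of 50% or more, scaled per plate between neutral and stimulator controls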
Mdm2 MdmX conf: confirmation of human Mdm2/MdmX interaction inhibitors | Mdm2-MdmX binding, luminescent assay | shares compounds with Mdm2 MdmX PPI | inhibition, % at 8 µM | 10,000 compounds, 55% hits | AID 489028; in the data active = inhibition above about 40%
Full FLuc ctr: inhibits full-length luciferase, flagging false Mdm2/MdmX hits; SaOS-2 full-length luciferase counterscreen, luminescence; shares compounds with Mdm2 MdmX PPI; inhibition, % at 8 µM; 6,200 compounds, 77% hits;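 active = mean inhibition at 8 µM reaching about 37%, which flags the compound as non-specific, limit read from the data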;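 also: p53-null SaOS-2 cells with luciferase driven by a doxycycline-inducible promoter; compound on cells about two nights before reading with doxycycline added after day one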
Each line names hits and unclear results; the compound was inactive in the other large screens (follow-up assays come after a bar, where shown).

CC(=O)Oc1ccc(C(=O)Nc2cccc(C(=O)c3cccc(NC(=O)c4ccc(OC(C)=O)cc4)c3)c2)cc1	Mdm2 MdmX PPI 79.3 | Mdm2 MdmX conf inactive | Full FLuc ctr 85.5
Cc1ccc(S(=O)(=O)c2ccc(Cl)cc2)cc1S(=O)(=O)NC(C)C(=O)O (configuration not stated)	none
COc1ccc(S(=O)(=O)N2CCN(C(=O)c3ccc(NC(C)=O)cc3)CC2)cc1	none (no result: Calb FLC, CSC inhib)
COc1ccc(-c2csc3nc(C)nc(N4CCCCC4)c23)cc1OC	Mdm2 MdmX PPI 65.4 | Mdm2 MdmX conf inactive
CCN(Cc1ccccc1)S(=O)(=O)c1ccc(C(=O)N(CCCN(C)C)c2nc3ccc(F)cc3s2)cc1	none
CS(=O)(=O)N(CC(=O)Nc1ccc(CC#N)cc1)c1ccc(C23CC4CC(CC(C4)C2)C3)cc1	Beta apoptosis 87.8, Mdm2 MdmX PPI 63.6 | Mdm2 MdmX conf inactive
CSc1nc2c(cnn2-c2ccc(C)c(C)c2)c(=O)[nH]1	Mdm2 MdmX PPI 53 (no result: Beta apoptosis) | Mdm2 MdmX conf inactive
Cc1ccc2cc(CN(CC3CCCO3)C(=S)Nc3ccccc3)c(=O)[nH]c2c1C (configuration not stated)	Mdm2 MdmX PPI 85.2 | Mdm2 MdmX conf 85.8 | Full FLuc ctr inactive
COC(=O)c1ccccc1S(=O)(=O)NNC(=O)c1ccccc1-n1cccc1	none
Cc1nn(Cc2c(Cl)cccc2Cl)c(C)c1NC(=O)c1cc(C(C)C)on1	Mdm2 MdmX PPI 78.8 | Mdm2 MdmX conf 62.4 | Full FLuc ctr 53.8
O=[N+]([O-])c1ccc(Cl)c(CN2CCN(c3ncc(Cc4ccccc4)cn3)CC2)c1	none (no result: Calb FLC, Beta apoptosis, Mdm2 MdmX PPI, CSC inhib)
O=[N+]([O-])c1ccc(N/N=C/c2cn(-c3ccccc3)nc2-c2ccccc2)cc1	Mdm2 MdmX PPI 57 | Mdm2 MdmX conf inactive | Full FLuc ctr 52
COc1ccc(-c2cc3nc(CCl)[nH]c(=O)c3s2)cc1	Mdm2 MdmX PPI 94.9 | Mdm2 MdmX conf inactive
CC(C)(C)n1nnnc1C(c1ccc(C(F)(F)F)cc1)N(Cc1ccccc1)Cc1ccco1 (configuration not stated)	Beta apoptosis 117, Mdm2 MdmX PPI 77 | Mdm2 MdmX conf inactive
O=C1c2ccccc2-c2onc3ccc(Oc4ccccc4)c1c23	Mdm2 MdmX PPI 96 (no result: Beta apoptosis, CSC inhib) | Mdm2 MdmX conf 63 | Full FLuc ctr 51
Cc1ccc(Nc2nc(N)nc(CCl)n2)cc1	Mdm2 MdmX PPI 83.4 | Mdm2 MdmX conf 79.3 | Full FLuc ctr 59.1
CCOC(=O)C1(C)CCN1C(=O)c1ccc(C)cc1 (configuration not stated)	none (no result: Calb FLC, Beta apoptosis, Mdm2 MdmX PPI, CSC inhib)
CCCCn1cnc2c(c(-c3ccccc3)c(-c3ccccc3)n2Cc2ccco2)c1=N	Beta apoptosis 113.6, Mdm2 MdmX PPI 97.9, CSC inhib 87.3 | Mdm2 MdmX conf 73.2 | Full FLuc ctr 59.7
COC(=O)[C@@]12C[C@@H](CC(=O)N3CCN(C(=O)C4CC4)CC3)C(=O)N(Cc3cccc4ccccc34)C1=CCC(C)(C)C2	none (no result: Calb FLC, Beta apoptosis, Mdm2 MdmX PPI, CSC inhib)
CCOc1ccc(C)cc1-n1nc2ccccc2n1	none
CC(C)(C)n1nnnc1C(c1ccc(C(F)(F)F)cc1)N(Cc1ccc(F)cc1)Cc1ccco1 (configuration not stated)	Beta apoptosis 107, Mdm2 MdmX PPI 90 | Mdm2 MdmX conf inactive
Cc1cccc(Nc2nc(Cl)ncc2F)c1C	none
O=C1OC(Nc2ccc3c(c2)OCO3)c2ccccc21 (configuration not stated)	Mdm2 MdmX PPI 70.1 | Mdm2 MdmX conf 41.1 | Full FLuc ctr 54.8
COc1ccc([N+](=O)[O-])cc1Nc1c2ccccc2nc2ccccc12	Mdm2 MdmX PPI 64, CSC inhib 131 | Mdm2 MdmX conf 63 | Full FLuc ctr 63
c1ccc(-c2cn(-c3ccccc3)c3ncnc(N4CCCCC4)c23)cc1	none
Cc1ccc(NS(=O)(=O)c2cc(OCC(N)=O)c(C)cc2Cl)cc1C	none
CC(C)[C@@H]1Cc2[nH]c(=S)[nH]c(=O)c2[C@H](CCc2ccccc2)O1	none (no result: Calb FLC, Beta apoptosis, Mdm2 MdmX PPI, CSC inhib)
CN(CCCNC(=O)CCC(=O)N1CCOc2ccc(Cl)cc21)Cc1ccccc1	none
CN1C(=O)N(CC(=O)c2ccc3c(c2)OCO3)C(=O)C12CCCCC2	none (no result: Calb FLC, Beta apoptosis, Mdm2 MdmX PPI, CSC inhib)
O=C(CN1C(=O)c2ccccc2C1=O)NC1CCC(O)CC1 (configuration not stated)	none (no result: Calb FLC)
CCCc1nc2ccccc2c(C(=O)OCC(=O)Nc2cccc(S(=O)(=O)N3CCOCC3)c2)c1CC	none
Cc1nn(-c2ccccc2)c(C)c1/C=N/NC(=O)c1cc(-c2cccc3ccccc23)n[nH]1	none
Cc1cc2c(=O)[nH]c(N)nc2[nH]1	none (no result: Calb FLC, Beta apoptosis, Mdm2 MdmX PPI, CSC inhib)
CCc1ccc2c(c1)C1(NN=C(c3cccc4ccccc34)S1)C(=O)N2 (configuration not stated)	Mdm2 MdmX PPI 78.1 | Mdm2 MdmX conf 75.3 | Full FLuc ctr inactive
CCc1ccc(S(=O)(=O)NCc2csc(-c3ccccc3)n2)s1	none
CCOC(=O)CCCCCC(=O)Nc1ccc2c(c1)C(=O)N([C@@H](C)CO)C[C@@H](C)[C@H](CN(C)C(=O)c1ccncc1)OCCCC[C@H](C)O2	none (no result: Calb FLC, Beta apoptosis, Mdm2 MdmX PPI, CSC inhib)
CC[C@@H](C)[C@H](CNC)NC[C@@H](Cc1cccc2ccccc12)NCCc1cccc(C(F)(F)F)c1	Calb FLC 112, Mdm2 MdmX PPI 100, CSC inhib inconclusive | Mdm2 MdmX conf 100 | Full FLuc ctr 52
COc1ccc(N(CCC#N)C(=O)/C(C#N)=C/c2cccs2)cc1	none
CC(=O)N1c2ccc(C)cc2Sc2c1ccc1ccccc21	none (no result: Calb FLC, Beta apoptosis, Mdm2 MdmX PPI, CSC inhib)
Cc1cc(C)c(S(=O)(=O)N2CCCCC2)c(C)c1N(C)S(=O)(=O)c1ccc(Cl)cc1	none
COCOCCn1cc(CN2CCS(=O)(=O)N(Cc3ccc(-c4cccc(CO)c4)cc3)C(CC(C)C)C2=O)nn1 (configuration not stated)	none (no result: Calb FLC, Beta apoptosis, Mdm2 MdmX PPI, CSC inhib)
COc1ccc(NC(=O)CC2Nc3cc(C)c(C)cc3NC2=O)c([N+](=O)[O-])c1 (configuration not stated)	Mdm2 MdmX PPI 88 | Mdm2 MdmX conf inactive
COc1ccc(-c2coc3cc4oc(=O)cc(C)c4cc23)cc1F	Mdm2 MdmX PPI 71 | Mdm2 MdmX conf 46 | Full FLuc ctr 105
COc1ccc(-c2cc3nc[nH]c(=O)c3s2)cc1	none
O=[N+]([O-])c1ccccc1Nc1c2ccccc2nc2ccccc12	none
Cc1cccc(NC(=O)c2nc[nH]c2C(=O)NCCCCNC(=O)c2[nH]cnc2C(=O)Nc2cccc(C)c2)c1	Mdm2 MdmX PPI 74.9 (no result: Calb FLC) | Mdm2 MdmX conf inactive
